This is one part of a sample in which the strongest signals are shown more often than they occur.
Key:
Assay in all cases: glycan array binding signal (z-score within array); higher = stronger binding
Details in all cases: glycan notation: IUPAC condensed, linker removed
[1] = biological target: Fuc(a1-2)[GalNAc(a1-3)]Gal(b1-4)GlcNAc(b1-6)GalNAc
Method in brief: (§1)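 From the Consortium for Functional Glycomics database, 3228 arrays were curated, keeping only those whose protein sequence was available. Binding is given as a within-array Z-score averaged across arrays sharing a protein sequence and across linkers. Negative Z-scores can be read as non-binding.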

[2] = biological target: Fuc(a1-3)GlcNAc
Method in brief: as §1

[3] = biological target: Fuc(a1-3)[Gal(b1-4)]Glc6S
Method in brief: as §1

[4] = biological target: Gal(a1-3)Gal(b1-3)GlcNAc(b1-3)GalNAc
Method in brief: as §1

[5] = biological target: Gal(a1-3)Gal(b1-4)GlcNAc(b1-6)GalNAc
Method in brief: as §1

[6] = biological target: Gal(a1-3)Gal(b1-4)[Fuc(a1-3)]GlcNAc(b1-2)Man(a1-3)[Gal(a1-3)Gal(b1-4)[Fuc(a1-3)]GlcNAc(b1-2)Man(a1-6)]Man(b1-4)GlcNAc(b1-4)GlcNAc
Method in brief: as §1

[7] = biological target: Gal(a1-3)GalNAc
Method in brief: as §1

[8] = biological target: Gal(b1-3)Gal(b1-4)GlcNAc
Method in brief: as §1

[9] = biological target: Gal(b1-3)GalNAc(a1-3)[Fuc(a1-2)]Gal(b1-4)Glc
Method in brief: as §1

[10] = biological target: Gal(b1-3)GlcNAc(b1-2)[Gal(b1-3)GlcNAc(b1-6)]Man(a1-6)[Gal(b1-3)GlcNAc(b1-2)Man(a1-3)]Man(b1-4)GlcNAc(b1-4)GlcNAc
Method in brief: as §1

[11] = biological target: Gal(b1-3)GlcNAc(b1-3)GalNAc
Method in brief: as §1

[12] = biological target: Gal(b1-4)GalNAc(a1-3)[Fuc(a1-2)]Gal(b1-4)GlcNAc
Method in brief: as §1

[13] = biological target: Gal(b1-4)GlcNAc(b1-2)Man
Method in brief: as §1

[14] = biological target: Gal(b1-4)GlcNAc(b1-2)Man(a1-3)[Gal(b1-4)GlcNAc(b1-2)Man(a1-6)]Man(b1-4)GlcNAc(b1-4)[Fuc(a1-6)]GlcNAc
Method in brief: as §1

[15] = biological target: Gal(b1-4)GlcNAc(b1-2)Man(a1-6)Man(b1-4)GlcNAc(b1-4)GlcNAc
Method in brief: as §1

[16] = biological target: Gal(b1-4)GlcNAc(b1-3)Gal(b1-4)Glc
Method in brief: as §1

[17] = biological target: Gal(b1-4)GlcNAc(b1-3)Gal(b1-4)GlcNAc(b1-2)Man(a1-3)[Gal(b1-4)GlcNAc(b1-3)Gal(b1-4)GlcNAc(b1-2)Man(a1-6)]Man(b1-4)GlcNAc(b1-4)GlcNAc
Method in brief: as §1

[18] = biological target: Gal(b1-4)GlcNAc(b1-3)Gal(b1-4)GlcNAc(b1-2)Man(a1-3)[Gal(b1-4)GlcNAc(b1-3)Gal(b1-4)GlcNAc(b1-2)Man(a1-6)]Man(b1-4)GlcNAc(b1-4)[Fuc(a1-6)]GlcNAc
Method in brief: as §1

[19] = biological target: Gal(b1-4)GlcNAc(b1-3)Gal(b1-4)GlcNAc(b1-3)Gal(b1-4)GlcNAc(b1-2)Man(a1-3)[Gal(b1-4)GlcNAc(b1-3)Gal(b1-4)GlcNAc(b1-3)Gal(b1-4)GlcNAc(b1-2)Man(a1-6)]Man(b1-4)GlcNAc(b1-4)GlcNAc
Method in brief: as §1

[20] = biological target: Gal(b1-4)GlcNAc(b1-3)Gal(b1-4)GlcNAc(b1-3)[Gal(b1-4)GlcNAc(b1-3)Gal(b1-4)GlcNAc(b1-6)]GalNAc
Method in brief: as §1

[21] = biological target: Gal(b1-4)GlcNAc(b1-3)Gal(b1-4)GlcNAc(b1-6)[Gal(b1-3)]GalNAc
Method in brief: as §1

[22] = biological target: Gal(b1-4)GlcNAc(b1-3)[Fuc(a1-3)GlcNAc(b1-6)]Gal(b1-4)Glc
Method in brief: as §1

[23] = biological target: Gal6S(b1-3)GlcNAc
Method in brief: as §1

[24] = biological target: Glc(a1-4)Glc
Method in brief: as §1

[25] = biological target: GlcA3S(b1-3)Gal(b1-4)GlcNAc(b1-2)Man
Method in brief: as §1

[26] = biological target: GlcNAc(b1-3)Gal(b1-4)GlcNAc(b1-3)Gal(b1-4)GlcNAc(b1-2)Man(a1-3)[GlcNAc(b1-3)Gal(b1-4)GlcNAc(b1-3)Gal(b1-4)GlcNAc(b1-2)Man(a1-6)]Man(b1-4)GlcNAc(b1-4)GlcNAc
Method in brief: as §1

[27] = biological target: GlcNAc(b1-3)Gal(b1-4)GlcNAc(b1-3)Gal(b1-4)GlcNAc(b1-3)Gal(b1-4)GlcNAc(b1-2)[GlcNAc(b1-3)Gal(b1-4)GlcNAc(b1-3)Gal(b1-4)GlcNAc(b1-3)Gal(b1-4)GlcNAc(b1-6)]Man(a1-6)[GlcNAc(b1-3)Gal(b1-4)GlcNAc(b1-3)Gal(b1-4)GlcNAc(b1-3)Gal(b1-4)GlcNAc(b1-2)Man(a1-3)]Man(b1-4)GlcNAc(b1-4)[Fuc(a1-6)]GlcNAc
Method in brief: as §1

[28] = biological target: Kdn(a2-3)Gal(b1-4)Glc
Method in brief: as §1

[29] = biological target: Man(a1-3)[Man(a1-6)]Man(a1-6)[Man(a1-2)Man(a1-3)]Man(b1-4)GlcNAc(b1-4)GlcNAc
Method in brief: as §1

[30] = biological target: Neu5Ac(a2-3)Gal(b1-3)GlcNAc(b1-2)Man(a1-3)[GlcNAc(b1-4)][Neu5Ac(a2-3)Gal(b1-3)GlcNAc(b1-2)Man(a1-6)]Man(b1-4)GlcNAc(b1-4)GlcNAc
Method in brief: as §1

[31] = biological target: Neu5Ac(a2-3)Gal(b1-3)[GlcNAc(b1-6)]GalNAc
Method in brief: as §1

[32] = biological target: Neu5Ac(a2-3)Gal(b1-4)GlcNAc(b1-2)Man(a1-3)[Neu5Ac(a2-6)Gal(b1-4)GlcNAc(b1-2)Man(a1-6)]Man(b1-4)GlcNAc(b1-4)GlcNAc
Method in brief: as §1

[33] = biological target: Neu5Ac(a2-3)Gal(b1-4)GlcNAc(b1-3)Gal(b1-4)GlcNAc(b1-2)Man(a1-3)[Neu5Ac(a2-3)Gal(b1-4)GlcNAc(b1-3)Gal(b1-4)GlcNAc(b1-2)Man(a1-6)]Man(b1-4)GlcNAc(b1-4)GlcNAc
Method in brief: as §1

[34] = biological target: Neu5Ac(a2-3)Gal(b1-4)GlcNAc(b1-3)Gal(b1-4)GlcNAc(b1-3)Gal(b1-4)GlcNAc(b1-2)Man(a1-3)[Neu5Ac(a2-3)Gal(b1-4)GlcNAc(b1-3)Gal(b1-4)GlcNAc(b1-3)Gal(b1-4)GlcNAc(b1-2)Man(a1-6)]GalNAc
Method in brief: as §1

[35] = biological target: Neu5Ac(a2-3)Gal(b1-4)GlcNAc(b1-3)[Neu5Ac(a2-3)Gal(b1-4)GlcNAc(b1-6)]GalNAc
Method in brief: as §1

[36] = biological target: Neu5Ac(a2-3)Gal(b1-4)GlcNAc(b1-6)[Gal(b1-3)]GalNAc
Method in brief: as §1

[37] = biological target: Neu5Ac(a2-3)Gal(b1-4)GlcNAc6S
Method in brief: as §1

[38] = biological target: Neu5Ac(a2-3)[GalNAc(b1-4)]Gal(b1-4)GlcNAc
Method in brief: as §1

[39] = biological target: Neu5Ac(a2-6)Gal(b1-4)GlcNAc(b1-3)Gal(b1-4)GlcNAc(b1-3)Gal(b1-4)GlcNAc(b1-2)Man(a1-3)[Neu5Ac(a2-6)Gal(b1-4)GlcNAc(b1-3)Gal(b1-4)GlcNAc(b1-3)Gal(b1-4)GlcNAc(b1-2)Man(a1-6)]GalNAc
Method in brief: as §1

[40] = biological target: Neu5Ac(a2-6)Gal(b1-4)GlcNAc(b1-3)Gal(b1-4)GlcNAc(b1-3)[Neu5Ac(a2-6)Gal(b1-4)GlcNAc(b1-3)Gal(b1-4)GlcNAc(b1-6)]GalNAc
Method in brief: as §1

[41] = biological target: Neu5Ac(a2-6)Gal(b1-4)GlcNAc(b1-3)Gal(b1-4)[Fuc(a1-3)]GlcNAc(b1-3)Gal(b1-4)[Fuc(a1-3)]GlcNAc
Method in brief: as §1

[42] = biological target: Neu5Ac(a2-8)Neu5Ac(a2-3)Gal(b1-4)Glc
Method in brief: as §1

[43] = biological target: Neu5Gc(a2-3)Gal(b1-4)GlcNAc(b1-3)Gal(b1-4)GlcNAc(b1-2)Man(a1-3)[Neu5Gc(a2-3)Gal(b1-4)GlcNAc(b1-3)Gal(b1-4)GlcNAc(b1-2)Man(a1-6)]Man(b1-4)GlcNAc(b1-4)GlcNAc
Method in brief: as §1

[44] = biological target: Neu5Gc(a2-3)Gal(b1-4)[Fuc(a1-3)]GlcNAc
Method in brief: as §1

[45] = biological target: Neu5Gc(a2-6)Gal(b1-4)GlcNAc
Method in brief: as §1

B1: ACA (Amaranthus caudatus) (protein)
chain: MAGLPVIMCLKSNNNQKYLRYQSDNIQQYGLLQFSADKILDPLAQFEVEPSKTYDGLVHIKSRYTNKYLVRWSPNHYWITASANEPDENKSNWACTLFKPLYVEEGNMKKVRLLHVQLGHYTQNYTVGGSFVSYLFAESSQIDTGSKDVFHVIDWKSIFQFPKRYVTFKGNNGKYLGVITINQLPCLQFGYDNLNDPKVAHEMFVTSNGTICIKSTYMNKFWRLSTDDWILVDGNDPRETNEAAALFRSDVHDFNVISLLNMQKTWFIKRFTSGKPGFINCMNAATQNVDETAILEIIELGSNN
- glycan array binding signal (z-score) [1]: -0.116
- glycan array binding signal (z-score) [2]: -0.103
- glycan array binding signal (z-score) [3]: 0.058
- glycan array binding signal (z-score) [4]: -0.395
- glycan array binding signal (z-score) [5]: -0.246
- glycan array binding signal (z-score) [6]: -0.878
- glycan array binding signal (z-score) [7]: 0.156
- glycan array binding signal (z-score) [8]: 0.13
- glycan array binding signal (z-score) [9]: -0.399
- glycan array binding signal (z-score) [10]: -0.184
- glycan array binding signal (z-score) [11]: 0.052
- glycan array binding signal (z-score) [12]: -0.471
- glycan array binding signal (z-score) [13]: -0.376
- glycan array binding signal (z-score) [14]: 0.193
- glycan array binding signal (z-score) [15]: -0.378
- glycan array binding signal (z-score) [16]: -0.12
- glycan array binding signal (z-score) [17]: 4.74
- glycan array binding signal (z-score) [18]: 3.63
- glycan array binding signal (z-score) [19]: 5.84
- glycan array binding signal (z-score) [20]: 5.24
- glycan array binding signal (z-score) [21]: 3.84
- glycan array binding signal (z-score) [22]: 0.71
- glycan array binding signal (z-score) [23]: -0.469
- glycan array binding signal (z-score) [24]: 0.351
- glycan array binding signal (z-score) [25]: -0.456
- glycan array binding signal (z-score) [26]: 3.43
- glycan array binding signal (z-score) [27]: 0.586
- glycan array binding signal (z-score) [28]: -0.204
- glycan array binding signal (z-score) [29]: 6.44
- glycan array binding signal (z-score) [30]: -0.413
- glycan array binding signal (z-score) [31]: -0.266
- glycan array binding signal (z-score) [32]: -0.42
- glycan array binding signal (z-score) [33]: 3.13
- glycan array binding signal (z-score) [34]: 9.87
- glycan array binding signal (z-score) [35]: 0.132
- glycan array binding signal (z-score) [36]: 0.029
- glycan array binding signal (z-score) [37]: -0.219
- glycan array binding signal (z-score) [38]: -0.069
- glycan array binding signal (z-score) [39]: 3.17
- glycan array binding signal (z-score) [40]: 4.69
- glycan array binding signal (z-score) [41]: 0.326
- glycan array binding signal (z-score) [42]: -0.424
- glycan array binding signal (z-score) [43]: 1.25
- glycan array binding signal (z-score) [44]: -0.167
- glycan array binding signal (z-score) [45]: -0.372

From the supplement of paper PMC8728848
